# Data as given in PubChem BioAssay.
# Records with an inconclusive call do not appear. For some of these results: Entries with a potency or affinity are not part of this list. The source made the active and inactive calls. Unless noted, how the calls were made is not given here.
# Tests used:
# [1] = growth inhibition of DIPG glioma cells, dose response, cell-based, SU-DIPG-XVII, MIPE5.0, CellTiter-Glo, qHTS (AID 1347060; cut-off not given, nearly all actives have AC50 up to about 26 µM;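 on AC50: cells exposed to compound for 48 hours before viability readout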); details: SU-DIPG-XVII viability, CellTiter-Glo ATP luminescence
# [2] = growth inhibition of DIPG glioma cells, dose response, cell-based, SU-DIPG-XIII, MIPE4.0, CellTiter-Glo, qHTS (AID 1347061; cut-off not given, nearly all actives have AC50 up to about 37 µM;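 further: cells exposed to compound for 48 hours before readout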); details: SU-DIPG-XIII viability, CellTiter-Glo ATP luminescence
# [3] = growth inhibition of DIPG glioma cells, dose response, cell-based, JHH-DIPG-1, MIPE4.0, CellTiter-Glo, qHTS (AID 1347062; cut-off not given, nearly all actives have AC50 up to about 27 µM;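 on AC50: cells exposed to compound for two days before readout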); details: JHH-DIPG-1 viability, CellTiter-Glo ATP luminescence
# [4] = growth inhibition of DIPG glioma cells, dose response, cell-based, SU-DIPG-IV, MIPE4.0, CellTiter-Glo, qHTS (AID 1347063; cut-off not given, nearly all actives have AC50 up to about 30 µM;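 further: compound exposure lasted 48 hours before the viability readout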); details: SU-DIPG-IV viability, CellTiter-Glo ATP luminescence
# [5] = viability loss in pontine glioma line – cell-based, SU-DIPG-XXV, MIPE5.0, CellTiter-Glo, qHTS, dose response (AID 1347065; cut-off not given, nearly all actives have AC50 up to about 26 µM;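 further: cells exposed to compound for 48 hours before ATP readout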); details: CellTiter-Glo ATP luminescence
# [6] = SU-DIPG-VI glioma cell viability, MIPE4.0 library, CellTiter-Glo luminescence, qHTS (AID 1347066; cut-off not given, nearly all actives have AC50 up to about 30 µM;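 further: cells exposed to compound for 48 hours before readout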); details: CellTiter-Glo ATP luminescence
# [7] = JHH-DIPG-1 glioma cell viability, MIPE5.0 library, CellTiter-Glo luminescence, qHTS (AID 1347067; cut-off not given, nearly all actives have AC50 up to about 26 µM;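 further: cells exposed to compound for 48 hours before readout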); details: JHH-DIPG-1 glioma viability, CellTiter-Glo ATP luminescence
# [8] = SU-DIPG-XXV glioma cell viability, MIPE5.0 library, qHTS (AID 1347068; cut-off not given, nearly all actives have IC50 up to about 30 µM;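 on IC50: cells exposed to compound for 48 hours before viability readout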)
# [9] = phospholipid biosynthesis inhibitors in animal cells, primary screen, cell-based, LOPAC library, screen 4 (AID 1347384); details: phospholipid biosynthesis inhibition screen, at 10 µM
# [10] = LFS_MB_1R medulloblastoma cell growth inhibition, synergistic combos for chromothripsis tumors, cisplatin or BGB combos (AID 1671452; in the data active means inhibition above about 80%;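 further: cells exposed for 96 hours before readout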); details: LFS_MB_1R medulloblastoma cells, stronger effect = higher value
# [11] = MDA-MB-436 breast carcinoma cell growth inhibition, synergistic combos for chromothripsis tumors, BGB or cisplatin combos (AID 1671458); details: MDA-MB-436 breast carcinoma growth inhibition, drug combinations, stronger effect = higher value;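 further: cells exposed for 96 hours; 0% = vehicle DMSO and 100% = killing by high DMSO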
# [12] = growth inhibition of BT084 medulloblastoma cells, cell-based, ICGC_MB145, cisplatin and BGB IC40 combos (AID 1671461; in the data active means inhibition above about 80%;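 further: cells exposed to drugs for 96 hours; 0% = vehicle DMSO and 100% = high DMSO full killing control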); details: drug combinations, stronger effect = higher value
# [13] = growth inhibition of RCMB18 medulloblastoma cells, cell-based, cisplatin and BGB IC40 combos (AID 1671462; in the data active means inhibition above about 80%;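 further: cells exposed to compound for four days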); details: stronger effect = higher value
# [14] = growth inhibition of CRL1545 osteosarcoma cells, cell-based, cisplatin and BGB IC20 combos (AID 1671464; in the data active means inhibition above about 80%;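 further: cells exposed to compound for 96 hours before readout; 0% = vehicle DMSO and 100% = high DMSO killing control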); details: stronger effect = higher value
# [15] = rescue of polyQ-huntingtin neuronal dysfunction in worms, whole organism, C. elegans mechanosensory neurons, N-terminal huntingtin (AID 1599); details: touch response, stronger effect = higher value
# [16] = suppressors of polyglutamine aggregation in yeast, 75Q-TubH (AID 1616); details: S. cerevisiae 75Q-TubH polyglutamine aggregation suppression; stronger effect = higher value
# [17] = hESC survival regulators, cell-based (AID 493140); details: human embryonic stem cell survival screen; stronger effect = higher value;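 further: cells exposed to compounds for four days before counting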
# [18] = test system: Hepatitis C virus NS3 helicase; assay: HCV NS3 helicase inhibitors, primary screen, biochemical, fluorescence polarization, LOPAC1280 library (AID 687035; in the data active means inhibition above about 37%); details: Purified HCV NS3 helicase, Cy5-dT15 ssDNA binding fluorescence polarization; stronger effect = higher value; concentration not given here
# [19] = Cy5 fluorescence quenching or enhancement artefacts, artefact control for HCV NS3 helicase inhibitor project, biochemical, LOPAC1280 (AID 687037); details: Cy5-DNA-NS3h complex fluorescence interference counterscreen
# [20] = reducers of polyQ inclusions in PC12 cells, cell-based, NGF-treated PC12, GFPQ80 (AID 1614); details: PC12 NGF-treated GFP-polyQ80 inclusion reduction;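 further: lower means fewer inclusions and 0 means no inclusions at all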
# [21] = measured here: combination with BGB IC40, at 0.05 µM
# [22] = measured here: combination with cisplatin, at 0.5 µM
# [23] = measured here: combination with cisplatin, at 5 µM
# [24] = measured here: BGB combination, at 0.5 µM
# [25] = measured here: BGB combination, at 5 µM
# [26] = measured here: cisplatin combination, at 0.5 µM
# [27] = measured here: cisplatin combination, at 5 µM
# [28] = cisplatin combination, at 0.5 µM
# [29] = measured here: BGB IC40 combination 0.05 uM, at 0.05 µM
# [30] = measured here: BGB IC40 combination, at 0.05 µM
# [31] = measured here: with BGB IC20 combination, at 0.5 µM
# [32] = measured here: with cisplatin IC20 combination, at 0.5 µM
structure (smiles),measurement,setting,value
CC(=O)OCC(CCn1cnc2cnc(N)nc21)COC(C)=O,outcome,[1],inactive
same,outcome,[2],inactive
same,outcome,[3],inactive
same,outcome,[4],inactive
same,outcome,[5],inactive
same,outcome,[6],inactive
same,outcome,[7],inactive
same,outcome,[8],inactive
same,outcome,[9],inactive
same,inhibition,[10]; at 0.5 µM,-6.39% (inactive)
same,inhibition,[10]; [21],-41.8%
same,inhibition,[10]; [22],-15.8%
same,inhibition,[10]; [23],-6.32%
same,inhibition,[11]; at 0.5 µM,-18.3% (inactive)
same,inhibition,[11]; [24],-5.73%
same,inhibition,[11]; [25],-13.3%
same,inhibition,[11]; [26],-45.7%
same,inhibition,[11]; [27],-24.3%
same,inhibition,[12]; at 0.5 µM,-39.8% (inactive)
same,inhibition,[12]; [28],-22.3%
same,inhibition,"[12]; cisplatin combination, at 5 µM",-19.5%
same,inhibition,[12]; [29],-14.8%
same,inhibition,"[12]; single agent, at 5 µM",-21.3%
same,inhibition,[13]; at 0.5 µM,-15.5% (inactive)
same,inhibition,"[13]; cisplatin combo, at 5 µM",-24.5%
same,inhibition,[13]; [30],-9.28%
same,inhibition,[13]; [22],3.82%
same,inhibition,"[13]; single agent, at 5 µM",-35%
same,inhibition,[14]; at 0.5 µM,-2.74% (inactive)
same,inhibition,[14]; [31],4.75%
same,inhibition,[14]; [32],-8.9%
same,inhibition,"[14]; single agent, at 0.05 µM",-17%
same,inhibition,"[14]; single agent, at 5 µM",5.18%
O=C1c2c(O)ccc(O)c2C(=O)c2c(NCCNCCO)ccc(NCCNCCO)c21,rescue above control,[15],0
same,aggregation suppression score,[16],-1.69
same,survival,[17],0.583 (inactive)
same,inhibition,[18],119% (active)
same,fluorescence ratio (interference),[19],0.5 (active)
same,AC50,[1],0.417 µM (active)
same,AC50,[2],18.7 µM (active)
same,AC50,[3],2.35 µM (active)
same,AC50,[4],6.62 µM (active)
same,AC50,[5],11.8 µM (active)
same,AC50,[6],23.5 µM (active)
same,IC50,[8],18.6 µM (active)
same,outcome,[9],inactive
same,inhibition,[10]; at 0.5 µM,-4.33% (inactive)
same,inhibition,[10]; [21],1.71%
same,inhibition,[10]; [22],72.8%
same,inhibition,[10]; [23],94.2%
same,inhibition,[11]; at 0.5 µM,53.4% (inactive)
same,inhibition,[11]; [24],42.1%
same,inhibition,[11]; [25],93.8%
same,inhibition,[11]; [26],45.8%
same,inhibition,[11]; [27],95.6%
same,inhibition,[12]; at 0.5 µM,-10.6% (inactive)
same,inhibition,[12]; [28],42.8%
same,inhibition,"[12]; cisplatin combination, at 5 µM",49.8%
same,inhibition,[12]; [29],-13%
same,inhibition,"[12]; single agent, at 5 µM",75.3%
same,inhibition,[13]; at 0.5 µM,-1.35% (inactive)
same,inhibition,"[13]; cisplatin combo, at 5 µM",70.8%
same,inhibition,[13]; [30],-3.01%
same,inhibition,[13]; [22],-18.9%
same,inhibition,"[13]; single agent, at 5 µM",55.2%
same,inhibition,[14]; at 0.5 µM,65.5% (inactive)
same,inhibition,[14]; [31],74%
same,inhibition,[14]; [32],61.2%
same,inhibition,"[14]; single agent, at 0.05 µM",43.2%
same,inhibition,"[14]; single agent, at 5 µM",99.2%
COc1ccc(Cl)cc1C(=O)NCCc1ccc(S(=O)(=O)NC(=O)NC2CCCCC2)cc1,inclusion score,[20],2
same,aggregation suppression score,[16],1.07
same,survival,[17],5.42 (inactive)
same,inhibition,[18],1% (inactive)
same,fluorescence ratio (interference),[19],1 (inactive)
same,outcome,[9],inactive
CC(C)Cc1ccc(C(C)C(=O)O)cc1 (stereo not drawn),rescue above control,[15],11.4
same,inclusion score,[20],2
same,aggregation suppression score,[16],-0.00282
same,inhibition,[18],-2% (inactive)
same,fluorescence ratio (interference),[19],1 (inactive)
same,outcome,[1],inactive
same,outcome,[2],inactive
same,outcome,[3],inactive
same,outcome,[4],inactive
same,outcome,[5],inactive
same,outcome,[6],inactive
same,outcome,[8],inactive
same,outcome,[9],inactive
CCOC(=O)C1=C(C)NC(C)=C(C(=O)OC)C1c1cccc([N+](=O)[O-])c1 (stereo not drawn),survival,[17],5.33 (inactive)
same,inhibition,[18],-2% (inactive)
same,fluorescence ratio (interference),[19],0.9 (inactive)
same,outcome,[9],inactive
CC(=O)CC(c1ccccc1)c1c(O)c2ccccc2oc1=O (stereo not drawn),rescue above control,[15],-6.3
same,inclusion score,[20],2
same,aggregation suppression score,[16],0.635
same,outcome,[1],inactive
same,outcome,[2],inactive
same,outcome,[4],inactive
same,outcome,[5],inactive
same,outcome,[6],inactive
same,outcome,[7],inactive
same,outcome,[8],inactive
